Most compounds without a hit are left out; they make up all but 10% or so of the library.
JMJD2A Tudor – JMJD2A Tudor domain (human) inhibition; Potency, µM (series often up to 114 µM), for inactives: at the highest dose activity change, negative = inhibition, usual class: inhibitors; AID 504339; AlphaScreen JMJD2A-Tudor / H3K4me3 peptide binding; 4.4% of 390,000 active; O75164; further: potency means the concentration at half of the fitted maximal effect; on the % scale 0 is the no-effect control and ±100 the full control effect; nearly all actives have a fitted effect of over 50% in size
HP1b chromo inh – HP1-beta chromodomain-methylated histone interaction inhibition; 0.56% of 390,000 active; Potency, µM (titrated, usually from 114 µM), for inactives: at the highest dose activity change, negative = inhibition, most hits filed as inhibitors; AlphaScreen HP1-beta / biotin-H3K9me3 peptide binding; further: potency means the concentration at half of the fitted maximal effect; nearly all actives have a fitted effect of over 70% in size
Target sequence (P83916 whole entry, looked up): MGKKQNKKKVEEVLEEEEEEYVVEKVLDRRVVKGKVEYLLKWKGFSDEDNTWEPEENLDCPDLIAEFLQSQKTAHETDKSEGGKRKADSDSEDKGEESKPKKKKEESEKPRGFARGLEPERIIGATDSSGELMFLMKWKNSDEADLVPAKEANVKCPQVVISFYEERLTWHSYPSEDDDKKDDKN
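Compound inhibition of the preformed complex between 50 nM HP1-beta and 50 nM biotinylated H3K9me3 peptide was read by AlphaScreen. Buffer was PBS pH 7.4 with 0.01% Tween-20. Incubations ran 30 min at room temperature, with 10 ug/mL donor/acceptor beads.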
G9a inh – blocks human histone lysine methyltransferase G9a. 8.8% of 350,000 active. G9a H3K9 monomethylation, AlphaScreen, 2 h. Q96KQ7. Potency, µM (doses to about 102 µM), without a hit: at the highest dose activity, negative = inhibition, usual class: inhibitors; further: potency means the concentration at half of the fitted maximal effect; on the % scale 0 is the no-effect control and ±100 the full control effect; nearly all actives have a fitted effect of over 75% in size
Target sequence (Q96KQ7 913-1193 limits assumed): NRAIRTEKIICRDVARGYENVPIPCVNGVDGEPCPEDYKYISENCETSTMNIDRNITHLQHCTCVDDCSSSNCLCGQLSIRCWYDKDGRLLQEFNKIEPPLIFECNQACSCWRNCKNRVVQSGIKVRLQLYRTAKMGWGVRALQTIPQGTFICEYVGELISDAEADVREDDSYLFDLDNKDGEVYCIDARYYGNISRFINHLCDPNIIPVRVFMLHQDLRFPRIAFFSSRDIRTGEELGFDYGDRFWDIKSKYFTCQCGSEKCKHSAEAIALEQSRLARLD
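Enzyme 20 nM + cpd, 15 min RT; add b-H3K9 pep 500 nM / SAM 20 uM; 2 h RT; anti-H3K9me1 Ab 0.5 ug/mL + SA donor / anti-rabbit acceptor beads 20 ug/mL each, 10 min; AlphaScreen read.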
Six1-Eya2 blk – Six1/Eya2 interaction inhibition; AlphaScreen GST-Six1/His-Eya2 binding, biochemical; hits give low values; activity change, % (concentration not given with the values); 0.56% of 360,000 active; in the data active means activity change below about -65%; inconclusive means mostly about -30% to -63%; further: on the % scale 0 is the no-effect control and ±100 the full control effect
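AlphaScreen with GST-Six1 and His-Eya2 (5X mix: 250 nM and 500 nM), glutathione donor and nickel acceptor beads; buffer 50 mM Tris pH 8.0, 300 mM NaCl, 1 mM TCEP; 1 h at 37 C in the dark.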
BAZ2B inh – BAZ2B (human) inhibition; Q9UIF8; AlphaScreen BAZ2B-H3K14Ac peptide displacement; Potency, µM (titrated, usually from 114 µM), without a hit: at the top dose activity change, negative = inhibition, actives largely listed as inhibitors; 4.4% of 360,000 active; further: potency means the concentration at half of the fitted maximal effect; on the % scale 0 is the no-effect control and ±100 the full control effect; nearly all actives have a fitted effect of over 60% in size
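BAZ2B 50 nM plus b-H3(5-23)K14Ac 50 nM, PBS pH 7.4/0.01% Tween-20, 30 min RT; compound added (max 110 uM), 30 min RT; streptavidin donor/Ni-chelate acceptor beads 10 ug/mL final, 20 min dark; AlphaScreen read.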
CtBP-E1A blk – inhibitors of CtBP/E1A interaction; AlphaScreen GST-E1A/His-CtBP binding, 1536-well; hits give low values; activity change, % (no concentration beside the values); 0.49% of 340,000 active; in the data active means activity change below about -65%; inconclusive means mostly about -30% to -63%; further: on the % scale 0 is the no-effect control and ±100 the full control effect
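In 5 uL wells, 23 nL compound meets equimolar GST-E1A and His-CtBP (5X stock 125 nM each) for 2 h, 37 °C. Beads (5X, 50 ug/mL) then 1 h, 37 °C, dark.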
The depositor's hits bear a star; ? = inconclusive; nt = no result given; [ ] = another dose, or the depositor's remark. Unless noted, the call rests on the fitted dose curve; in most records, active means well fitted inhibition curve with a large enough effect; inconclusive means small, poorly fitted or top-dose-only effect; inactive means no such curve, though single readings can be large or run the other way.

SMILES | JMJD2A Tudor | HP1b chromo inh | G9a inh | Six1-Eya2 blk | BAZ2B inh | CtBP-E1A blk
O=[N+]([O-])c1ccc(C=Nc2cccc3ccccc23)s1 | 40µM* | 13µM* | 10µM* | ? | 16µM* | -70*
CN1CC[C@H](c2c(O)cc(O)c3c(=O)cc(-c4ccccc4Cl)oc23)[C@@H](O)C1 | -34% | -2% | nt | nt | nt | nt
Oc1c(Br)cc(CNC2CCCCC2)cc1Br | -34% | ? | nt | 2 | nt | 0
CN(Cc1nc2ccccc2[nH]1)C(=O)C1CCC(=O)N(CCc2cccc(F)c2)C1 (configuration not stated) | -11% | 7% | -5% | 4 | -14% | 1
CC(C)OCCCNC(=O)c1ccc2c(c1)N(Cc1c(F)cccc1Cl)C(=O)c1ccccc1S2 | -9% | 29% | -5%[59 µM] | nt | nt | nt
O=C1C2=C(Nc3ccccc3SC2c2ccccc2C(F)(F)F)c2ccccc21 (configuration not stated) | 22µM* | ? | 11µM* | nt | ? | nt
COC(=O)Nc1sc2c(c1C(N)=O)CCCCCC2 | ? | -58% | 3.5µM* | -1 | -3% | 5
COC(=O)c1ccc(-c2ccc(C(c3c(C)[nH][nH]c3=O)c3c(C)[nH][nH]c3=O)o2)cc1 | 32µM* | -26% | 1.4µM* | ? | 8.9µM* | ?
CSc1ccc(CCNC(=O)CCc2c(C)nc3c(c(C)nn3-c3ccc(C)c(C)c3)c2C)cc1 | -1% | 40% | 7%[59 µM] | nt | -21% | nt
CC1(C)NC(C(=O)O)Cc2c1[nH]c1ccccc21 (configuration not stated) | -17%[11.4 µM] | -1% | 25µM* | 1 | -22% | nt
Oc1cc2ccccc2cc1-c1n[nH]c(=S)n1Cc1ccco1 | ? | -8% | 1.6µM* | -4 | ? | 2
O=C(Nc1cccc2cccnc12)c1c(Cl)cc(Cl)cc1Cl | -7% | 45% | nt | nt | nt | nt
CCCCCCCCOc1ccc(C(=O)O)cc1 | -12% | 36% | -6%[0.501 µM] | 6 | -2% | 6
CCCCNC(=O)c1ccc2nc(-c3cccs3)c(-c3cccs3)nc2c1 | -1%[57.1 µM] | 14%[57 µM] | nt | nt | nt | nt
COc1ccc(NC(=O)C2CCCN(c3nnc(C)c4c(C)n(-c5ccccc5)nc34)C2)cc1Cl (configuration not stated) | -14% | 15% | ? | nt | -30% | nt
COc1ccc2sc(-c3ccccc3OC)c(C#Cc3cncn3C)c2c1 | 40µM* | 0% | nt | 0 | nt | 13
Cc1cccc(C(=O)OCC(=O)NC(=O)c2ccccc2)c1O | -5% | 14% | -1%[0.501 µM] | 3 | 79µM* | -18
Cc1nc(Cl)sc1C(=O)Nc1ccccc1 | -13% | 34% | -9%[59 µM] | -3 | 27% | 5
Cc1cnc(C(=O)OCC(=O)c2cc(C)n(CCc3ccc(F)cc3)c2C)cn1 | nt | nt | nt | -5 | nt | -7
Cc1ccc(-n2c(N)c(C(=O)N3CCOCC3)sc2=S)cc1 | ? | -15% | ? | -1 | -5% | -1
COc1ccc(-n2c(C)cc(/C=C/c3nc(O)c([N+](=O)[O-])c(=O)[nH]3)c2C)cc1 | -3%[11.4 µM] | ? | 28µM* | -7 | 50µM* | nt
COc1ccccc1NC(=O)CSc1nn2c(=O)c(C)nnc2s1 | ? | 61% | 51% | ? | 6% | -82*
Cc1onc(-c2c(Cl)cccc2Cl)c1C(=O)NC(=S)Nc1sc2c(c1C(N)=O)CCC(C)C2 (configuration not stated) | ? | -6% | 45µM* | 8 | 1% | -10
COc1ccccc1Nc1cc(C)nc2c(C)ccc([N+](=O)[O-])c12 | 10µM* | 16µM* | 25µM* | ? | 11µM* | -15
O=C(c1ccc2ccccc2c1)N1CCN(c2ccc(O)cc2)CC1 | ? | ? | 32µM* | -14 | -37% | -16
SMILES | JMJD2A Tudor | HP1b chromo inh | G9a inh | Six1-Eya2 blk | BAZ2B inh | CtBP-E1A blk
CC(=O)OC[C@H]1O[C@@H](O/N=C/C[C@@H]2C=C[C@H](OC(C)=O)[C@@H](COC(C)=O)O2)[C@H](OC(C)=O)[C@@H](OC(C)=O)[C@@H]1OC(C)=O | nt | nt | 79µM* | nt | -12% | nt
COc1ccc(-c2nc3scc(CCNS(=O)(=O)c4ccc(C)cc4)n3n2)cc1 | -6% | 15% | 5%[59 µM] | nt | -9% | nt
Cc1ccc(NC(=O)C(NCc2ccccn2)c2ccccc2)cc1 (configuration not stated) | -19% | 23% | 66%[59 µM] | -18 | -18% | -20
CN(Cc1ccccc1)C(=O)c1ccc(CSc2nc3cccnc3n2Cc2ccccc2F)cc1 | 5µM* | ? | 4.5µM* | nt | 25µM* | nt
Cn1cnc(S(=O)(=O)N2CCC(C(=O)NCc3ccc(F)cc3)CC2)c1 | -15% | -3% | 8%[59 µM] | nt | -2% | nt
Cc1cccc(NC(=O)COC(=O)c2cc(C)oc2C)c1 | -15% | 4% | -6% | 1 | -37% | -5
COCc1ccc(C(=O)NCC2(N3CCCCC3)CCCCC2)cc1 | 13µM* | 5% | ? | 6 | 79µM* | 6
CCOc1ccc(CNC(=O)C2CCN(C(=O)N3CC(CC)Oc4ccccc43)CC2)cc1 (configuration not stated) | -10% | 21% | -20%[59 µM] | nt | -10% | nt
O=C(NCc1ccccc1)/C(=C\c1ccccc1)NC(=O)c1ccco1 | -20% | 21% | 27% | 1 | -11% | 2
COc1c2occc2c(OC)c2c(=O)cc(C)oc12 | -11% | 23% | 14%[59 µM] | -20 | -5% | ?
O=C(Nc1nc2ccccc2n1CCN1CCCCC1)C1CCCCC1 | -32% | 7% | 24%[12.7 µM] | 6 | ? | -3
Cc1cc2cc(CNC(=S)Nc3ccc(OC(F)F)cc3)ccc2[nH]1 | ? | -15% | -20% | -12 | 45µM* | 0
COc1ccc(C/C(C)=N/NC(=O)c2cccnc2)cc1 | 32µM* | 10% | 41%[59 µM] | -4 | ? | 6
CN(C)CCn1c(=S)[nH]c2ccccc2c1=O | 50µM* | ? | ? | 3 | -1% | 2
COc1ccc(-n2c(-c3ccc(C)cc3)cc3c2CC(C)(C)CC3=O)cc1Cl | 32µM* | ? | 10µM* | nt | 5µM* | nt
O=C(O)c1cccc(Nc2nc(-c3cccnc3)nc3ccccc23)c1 | ? | 37% | ? | -80* | ? | ?
Cc1ccc2oc(=O)c3cnn(CC(=O)N(C)c4ccc(F)cc4)c3c2c1 | -21% | -4% | -5%[59 µM] | nt | -7% | nt
O=C(NCC(c1ccco1)N1CCc2ccccc21)c1ccccc1F (configuration not stated) | ? | ? | 56µM* | -22 | ? | -3
COc1ccc(F)cc1S(=O)(=O)Nc1ccc2c(c1)CCCN2C(=O)c1cccs1 | -8% | 15% | -4%[12.7 µM] | nt | -22% | nt

Compound activity: PubChem BioAssay, National Center for Advancing Translational Sciences (NCATS)
